# Test results from PubChem BioAssay (EPA / NIEHS).
# Inconclusive results are not listed. Calls of active or inactive are those of the source. Rule for the calls: active = hit-call score of the fitted dose curve at least 0.9, where 1 is the maximum; inconclusive = response in the unintended direction; inactive = score below 0.9.
# Key:
# [1] = molecular target: guinea pig Bradykinin Receptor B2 (BK2), BDKRB2 (gene 100135486) (UniProt O70526); test: NVS_GPCR_gBK2: NovaScreen (NVS) G Protein-Coupled Receptor Assay for guinea pig Bradykinin Receptor B2 (BK2) (AID 2283292)
# Chain of guinea pig Bradykinin Receptor B2 (BK2), BDKRB2 (gene 100135486) (O70526 whole entry, looked up): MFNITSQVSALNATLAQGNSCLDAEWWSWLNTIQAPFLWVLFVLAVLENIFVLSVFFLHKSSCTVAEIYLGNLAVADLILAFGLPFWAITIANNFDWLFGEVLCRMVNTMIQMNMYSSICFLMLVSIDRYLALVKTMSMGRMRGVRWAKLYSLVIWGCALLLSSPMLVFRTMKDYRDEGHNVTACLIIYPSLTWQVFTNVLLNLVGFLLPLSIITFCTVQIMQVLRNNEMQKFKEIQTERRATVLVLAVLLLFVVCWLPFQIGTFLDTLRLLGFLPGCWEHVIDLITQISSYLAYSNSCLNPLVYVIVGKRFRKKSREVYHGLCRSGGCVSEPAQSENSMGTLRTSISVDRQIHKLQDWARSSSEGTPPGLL
# Method in brief: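 Radioligand displacement on guinea pig ileum membranes for 1 h, read by filter-based scintillation counting; loss of signal relative to DMSO. Compounds were screened in duplicate at 25 uM, and those passing the threshold were retested in concentration-response up to 50 uM.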
# [2] = molecular target: mouse Cholecystokinin, CCK2 Receptor (CCKB), Cckbr (gene 12426) (UniProt P56481); test: NVS_GPCR_mCKKBCentral: NovaScreen (NVS) G Protein-Coupled Receptor Assay for mouse Cholecystokinin, CCK2 Receptor (CCKB) (AID 2283293)
# Chain of mouse Cholecystokinin, CCK2 Receptor (CCKB), Cckbr (gene 12426) (P56481 whole entry, looked up): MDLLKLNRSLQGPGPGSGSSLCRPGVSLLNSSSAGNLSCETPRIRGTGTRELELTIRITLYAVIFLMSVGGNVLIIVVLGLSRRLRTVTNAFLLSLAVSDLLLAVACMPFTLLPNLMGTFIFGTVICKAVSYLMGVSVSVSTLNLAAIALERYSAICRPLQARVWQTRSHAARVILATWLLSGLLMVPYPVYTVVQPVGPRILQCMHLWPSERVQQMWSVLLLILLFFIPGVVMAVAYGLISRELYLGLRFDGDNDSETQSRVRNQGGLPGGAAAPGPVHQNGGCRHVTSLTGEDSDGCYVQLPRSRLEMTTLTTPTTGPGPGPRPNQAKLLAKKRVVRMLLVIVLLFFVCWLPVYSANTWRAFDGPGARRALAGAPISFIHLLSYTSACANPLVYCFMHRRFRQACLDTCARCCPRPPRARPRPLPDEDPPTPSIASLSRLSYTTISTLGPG
# Method in brief: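 Radioligand displacement binding on mouse forebrain membranes, 2 h exposure, filter-based scintillation counting. Primary screen in duplicate at 25 uM; actives (e.g. ≥30% inhibition) retested in concentration-response up to 50 uM; loss of binding signal relative to DMSO.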
# [3] = molecular target: rat Adrenergic, Alpha 1A Receptor (Adra1A), Adra1a (gene 29412) (UniProt P43140); test: NVS_GPCR_rAdra1A: NovaScreen (NVS) G Protein-Coupled Receptor Assay for rat Adrenergic, Alpha 1A Receptor (Adra1A) (AID 2283296)
# Chain of rat Adrenergic, Alpha 1A Receptor (Adra1A), Adra1a (gene 29412) (P43140 whole entry, looked up): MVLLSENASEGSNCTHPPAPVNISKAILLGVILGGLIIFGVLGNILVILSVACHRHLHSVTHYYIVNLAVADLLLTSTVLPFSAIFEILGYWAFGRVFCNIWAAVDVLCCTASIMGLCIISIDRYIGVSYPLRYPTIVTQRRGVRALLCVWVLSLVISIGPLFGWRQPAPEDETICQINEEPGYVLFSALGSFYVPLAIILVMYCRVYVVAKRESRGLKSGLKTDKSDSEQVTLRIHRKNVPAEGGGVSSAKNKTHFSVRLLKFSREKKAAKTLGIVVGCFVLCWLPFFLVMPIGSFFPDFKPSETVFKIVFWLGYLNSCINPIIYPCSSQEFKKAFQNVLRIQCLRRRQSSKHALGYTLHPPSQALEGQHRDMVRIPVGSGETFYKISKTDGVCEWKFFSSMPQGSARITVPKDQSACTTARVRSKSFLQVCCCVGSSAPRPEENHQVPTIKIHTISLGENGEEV
# Method in brief: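 Rat cortical membranes pretreated with chlorethyl clonidine; competitive radioligand displacement, 1 h. Filter-based scintillation counting. Primary screen in duplicate at 25 uM, actives followed in concentration series.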
# [4] = molecular target: rat Histamine Receptor (H3), Hrh3 (gene 85268) (UniProt Q9QYN8); test: NVS_GPCR_rH3: NovaScreen (NVS) G Protein-Coupled Receptor Assay for rat Histamine Receptor (H3) (AID 2283303)
# Chain of rat Histamine Receptor (H3), Hrh3 (gene 85268) (Q9QYN8 whole entry, looked up): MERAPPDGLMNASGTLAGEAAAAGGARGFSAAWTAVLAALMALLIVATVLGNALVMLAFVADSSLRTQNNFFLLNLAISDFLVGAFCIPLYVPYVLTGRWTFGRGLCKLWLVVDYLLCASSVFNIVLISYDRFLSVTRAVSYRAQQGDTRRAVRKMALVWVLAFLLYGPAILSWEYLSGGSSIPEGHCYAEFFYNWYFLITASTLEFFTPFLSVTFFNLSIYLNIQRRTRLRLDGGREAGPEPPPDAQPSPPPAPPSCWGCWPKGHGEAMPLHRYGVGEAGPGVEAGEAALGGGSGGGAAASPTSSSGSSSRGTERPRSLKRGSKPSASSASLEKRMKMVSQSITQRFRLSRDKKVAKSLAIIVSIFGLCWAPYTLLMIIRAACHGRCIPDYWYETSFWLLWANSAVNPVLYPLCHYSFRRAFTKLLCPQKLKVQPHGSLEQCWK
# Method in brief: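 Rat forebrain membranes incubated 1 h with compound; radioligand displacement measured by filter-based scintillation counting. Single-concentration duplicates at 25 µM, then concentration-response up to 50 µM, relative to DMSO.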
smiles,measurement,setting,value
CCCCCCCCC(=O)O,outcome,[1],inactive
Cc1oc(-c2ccccc2)nc1CCOc1ccc(C[C@H](Nc2ccccc2C(=O)c2ccccc2)C(=O)O)cc1,outcome,[1],inactive
same,AC50,[2],46 µM (active)
CC(=O)NC1(c2cccc(F)c2)CCN(CC[C@@]2(c3ccc(Cl)c(Cl)c3)CN(c3ccccc3)C(=O)CO2)CC1,AC50,[3],34.8 µM (active)
CCN(CC)CCNc1ccc(CNC=O)c2sc3ccc(OC)cc3c(=O)c12,AC50,[3],18.9 µM (active)
CN1CCC[C@H]1c1cccnc1,AC50,[4],25 µM (active)
CCCCCCCC(=O)O,outcome,[4],inactive
